{"source": "PubChem BioAssay (Tox21)", "note": "Several values for one entry are separate records, joined by “and”; a condition that tells them apart may be missing. Equal values may be shown once. Some structures have more than one record in an assay (separate samples or runs), and their calls can disagree. Activity calls are given as the source filed them. Entries that show only a call come without a potency. Calls follow the shape of the full dose curve. Potency is read from the fitted curve at half-maximal effect.", "data": [{"target": "Thyrotropin-releasing hormone receptor (Homo sapiens) (UniProt P34981)", "sequence (P34981 whole entry, looked up)": "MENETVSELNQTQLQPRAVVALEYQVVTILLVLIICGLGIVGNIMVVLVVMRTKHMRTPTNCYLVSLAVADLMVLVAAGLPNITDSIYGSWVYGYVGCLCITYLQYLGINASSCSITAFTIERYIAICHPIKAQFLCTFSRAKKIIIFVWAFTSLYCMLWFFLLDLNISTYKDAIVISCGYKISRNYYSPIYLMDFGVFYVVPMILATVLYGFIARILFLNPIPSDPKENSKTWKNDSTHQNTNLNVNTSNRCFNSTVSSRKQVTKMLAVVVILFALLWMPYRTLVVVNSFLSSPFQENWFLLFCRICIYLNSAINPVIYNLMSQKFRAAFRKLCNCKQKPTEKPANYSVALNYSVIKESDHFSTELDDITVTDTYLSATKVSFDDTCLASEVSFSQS", "experiment": "qHTS assay to identify small molecule agonists of the thyrotropin-releasing hormone receptor (TRHR) signaling pathway (AID 1346891)", "settings": "TRHR-HEK293 calcium fluorescence, agonist mode; series mostly up to 57.6 µM", "source_text": "National Center for Advancing Translational Sciences [NCATS] NIH Chemical Genomics Center [NCGC] U.S. Environmental Protection Agency [EPA] National Institutes of Environmental Health Sciences [NIEHS] National Toxicology Program [NTP] Assay overview: Thyrotropin-releasing hormone (TRH) receptor (TRHR) is a G-protein-coupled receptor which binds the tripeptide thyrotropin releasing hormone. TRHR is found in the brain and, when bound by TRH, acts (through phospholipase C) to increase intracellular inositol trisphosphate. It plays a crucial role in the anterior pituitary where it controls the synthesis and secretion of thyroid stimulating hormone and prolactin. The TRHR-Hek293 assay is a cell-based assay, and it has the potential to screen G protein-coupled receptors. A compound/drug can either activate (agonist) or suppress (antagonist) GPCRs that can be monitored by levels of intracellular calcium. Using this assay, the Tox21 10K compound library was screened to identify potential TRHR agonists.\nAssay Protocol Summary: The TRHR-Hek293 cells were dispensed at 1500cells/4uL/well in 1536-well black-clear bottom plates using a Multidrop dispenser. After the assay plates were incubated at a 37 C/5% CO2 incubator for 18 hours, 4 uL of Dye-Loading Solution was added to each well. The plates were incubated at 37 C for 2 hours. For agonist mode, 23 nL of compounds dissolved in DMSO, positive controls or DMSO only was transferred to the assay plate by a pin tool. The fluorescence intensity in the plates was measured using FDSS 7000EX kinetic plate reader for 3 min at 1 sec intervals. Each test compound was measured at 15 concentrations and in triplicates.", "values": [{"smiles": "NC(=O)OCC(COC(N)=O)c1ccccc1", "Potency": "inactive"}, {"smiles": "CCN1CCCC1=O", "Potency": "inactive"}, {"smiles": "CN/C(=C\\[N+](=O)[O-])NCCSCc1ccc(CN(C)C)o1", "Potency": "inactive"}, {"smiles": "COC1=CC(=O)C[C@@H](C)[C@]12Oc1c(Cl)c(OC)cc(OC)c1C2=O", "Potency": "inactive"}, {"smiles": "NCCNc1cccc2ccccc12", "Potency": "inactive"}, {"smiles": "CC(=O)CCC(C)C", "Potency": "inactive and 17.4 µM (active)"}, {"smiles": "C#C[C@]1(O)CC[C@H]2[C@@H]3CCc4cc(O)ccc4[C@H]3CC[C@@]21C", "Potency": "inactive"}, {"smiles": "N[C@@H](Cc1c[nH]c2ccccc12)C(=O)O", "Potency": "inactive"}, {"smiles": "C=C(C)OC(C)=O", "Potency": "inactive"}, {"smiles": "C[C@]12CC[C@@H]3c4ccc(O)cc4C[C@@H](CCCCCCCCCS(=O)CCCC(F)(F)C(F)(F)F)[C@H]3[C@@H]1CC[C@@H]2O", "note": "(stereo not given in full)", "Potency": "inactive"}, {"smiles": "c1ccc2[nH]c(-c3cscn3)nc2c1", "Potency": "inactive"}, {"smiles": "CCN(CC)CCOC(=O)c1ccc(N)cc1", "Potency": "inactive"}, {"smiles": "NC(=O)N1c2ccccc2C=Cc2ccccc21", "Potency": "inactive"}, {"smiles": "COCC(C)N", "note": "(stereo not given)", "Potency": "inactive"}, {"smiles": "CCn1cc(C(=O)O)c(=O)c2ccc(C)nc21", "Potency": "inactive"}, {"smiles": "CCc1cc(C(N)=S)ccn1", "Potency": "inactive"}, {"smiles": "Nc1cccc(N)c1", "Potency": "inactive"}, {"smiles": "NC(=O)N/N=C/c1ccc([N+](=O)[O-])o1", "Potency": "inactive"}, {"smiles": "C[C@]12CC[C@@H]3c4ccc(O)cc4CC[C@H]3[C@@H]1CCC2=O", "Potency": "inactive"}, {"smiles": "C=CCOC(=O)CC(C)C", "Potency": "inactive"}, {"smiles": "CCCCOCCOCCOC(C)=O", "Potency": "inactive"}, {"smiles": "COCCOCCOC", "Potency": "inactive"}, {"smiles": "Cn1cnc2c1c(=O)[nH]c(=O)n2C", "Potency": "inactive"}, {"smiles": "COc1cc(C=O)ccc1O", "Potency": "inactive"}, {"smiles": "C1CNCCN1", "Potency": "inactive"}, {"smiles": "CCCCNC(=O)NS(=O)(=O)c1ccc(N)cc1", "Potency": "inactive"}, {"smiles": "CC(=O)/C=C/C1=C(C)CCCC1(C)C", "Potency": "inactive"}, {"smiles": "CC1=NN(c2ccccc2)C(=O)C1", "Potency": "inactive"}, {"smiles": "Cc1cccc(Nc2cc(Cl)nc(SCC(=O)O)n2)c1C", "Potency": "inactive"}, {"smiles": "COc1cc(O)c(C(=O)c2ccccc2)cc1S(=O)(=O)O", "Potency": "inactive"}, {"smiles": "COC(=O)C1CCC(C(=O)OC)CC1", "note": "(stereo not given)", "Potency": "inactive"}, {"smiles": "CCCCCCCCOc1ccc(C(=O)c2ccccc2)c(O)c1", "Potency": "inactive"}, {"smiles": "COc1ccc(C(=O)c2ccccc2)c(O)c1", "Potency": "inactive"}, {"smiles": "COc1ccccc1O", "Potency": "inactive"}, {"smiles": "CC(=O)c1ccc(S(=O)(=O)NC(=O)NC2CCCCC2)cc1", "Potency": "inactive"}, {"smiles": "Cc1cccc2ccccc12", "Potency": "inactive"}, {"smiles": "CN(C)C=O", "Potency": "inactive"}, {"smiles": "Nc1ccc(N=Nc2ccccc2)c(N)n1", "Potency": "inactive"}, {"smiles": "COc1ccccc1NC(=O)CC(C)=O", "Potency": "inactive"}, {"smiles": "OCCCc1ccccc1", "Potency": "inactive"}]}]}
